TDP1 cell CPT: growth inhibition of DT40 Tdp1-/-;hTDP1 cells with camptothecin (screen for TDP1 inhibitors). chicken DT40 Tdp1-/-;hTDP1 cells + 20 nM CPT, ATP luminescence, 48 h. Potency, µM (doses to about 46.2 µM), for the others: at the top dose activity change, negative = growth inhibition, most hits filed as inhibitors. 12% of 420,000 active. AID 686979; also: nearly all actives have a fitted effect of over 55% in size
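Chicken DT40 Tdp1-/- cells stably complemented with human TDP1 were seeded at 400 cells/well in medium containing 20 nM camptothecin, exposed to pin-transferred compounds, and grown at 37 °C for at least 48 hr. Viability was read as ATP luminescence.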
HT1080 IDH1KD tx: HT-1080 IDH1 knockdown cell toxicity (counter line); 2% of 360,000 active; Potency, µM (titrated, usually from 46.1 µM), without a hit: top-dose activity, negative = toxicity, hits mostly cytotoxic; AID 686971; HT-1080 IDH1 knockdown viability, ATP luminescence, 48 h;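 also: 0% = DMSO wells and -100% = cell-free medium wells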
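Assay cells: HT-1080 with IDH1 knockdown, 750 per well, RPMI/5% FBS. Exposure: 48 h at 37 °C following 2 h pre-incubation. Read: CellTiter-Glo luminescence; fitted concentration-response, curve class assigned.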
HT1080-NT tox: kills 2HG-producing HT-1080-NT fibrosarcoma cells. HT-1080-NT fibrosarcoma viability, CellTiter-Glo ATP luminescence, 48 h. Potency, µM (highest dose often 46.1 µM), without a hit: at the highest dose activity, negative = less viability, actives largely listed as cytotoxic. 1.6% of 360,000 active. AID 686970;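 also: NT is the 2HG producing partner of a matched IDH1 knockdown line; 0% = DMSO-treated cells and -100% = media-only wells without cells; nearly all actives have a fitted effect of over 55% in size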
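HT-1080-NT; 750 cells/well; 5% FBS RPMI; 48 h compound, 37 degrees C; CellTiter-Glo luminescence; curve fitting and curve-class assignment.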
KB-V1 cytotox: kills drug-selected multidrug resistant KB-V1 cells; KB-V1 MDR cells viability, CellTiter-Glo, 72 h; Potency, µM (top dose mostly 46.1 µM), actives largely listed as cytotoxic; 3.4% of 400,000 active; AID 1347076; also: nearly all actives have a fitted effect of over 60% in size
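Readout: CellTiter-Glo luminescence, 10 min after addition. Cells: KB-V1 MDR subline, 72 h at 37 degrees C with compound. Analysis: corrected, normalized data fitted to concentration-effect curves.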
DT40 TDP1 no CPT: qHTS for Inhibitors of human tyrosyl-DNA phosphodiesterase 1 (TDP1): qHTS in cells in absence of CPT | DT40 Tdp1-/- hTDP1 cells, no CPT, ATP luminescence, 48 h | Potency, µM (doses to about 46.2 µM), inactives show at the top dose activity change, negative = growth inhibition, usual class: inhibitors | 15% of 420,000 active; also: nearly all actives have a fitted effect of over 55% in size
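Seeded 400 DT40-hTDP1 cells/well (vehicle DMSO, no 20 nM CPT); pinned compounds; ≥48 hr at 37 °C; CellTiter-Glo luminescence as viability measure.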
KB-3-1 tox: KB-3-1 parental cell cytotoxicity; KB-3-1 viability, CellTiter-Glo ATP luminescence, 72 h; Potency, µM (doses to about 46.1 µM), hits mostly cytotoxic; 1.4% of 400,000 active; AID 1347075; also: nearly all actives have a fitted effect of over 60% in size
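Parental KB-3-1 viability, qHTS format: 72 h compound exposure, 37 °C; CellTiter-Glo; media-only wells and DMSO plates as controls; concentration-effect fits on corrected data.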
* = called active by the depositor; i = inactive; ? = inconclusive; · = no result given; ! = a repeat was not active; [ ] = another dose, or the depositor's remark. An excerpt weighted towards active compounds, which were near 19% of everything screened. Calls follow the shape of the dose curve; as a rule, active = well fitted curve in the direction sought with a large enough effect; inconclusive = small, poorly fitted or top-dose-only effect, or another doubt; inactive = no such curve, though single readings can be large; an effect the other way counts as inactive or inconclusive. Unless noted, % is scaled to controls: 0 for no effect and ±100 for the full control effect; potency is read from the fitted curve at half-maximal effect.

SMILES | TDP1 cell CPT | HT1080 IDH1KD tx | HT1080-NT tox | KB-V1 cytotox | DT40 TDP1 no CPT | KB-3-1 tox
COc1ccc(-n2c(C)cc(C(=O)Cn3c(NCCO)nc4ccccc43)c2C)cc1 | ? | -26% | -18% | ? | 21µM* | ?
CCOc1cc2[nH]c(=S)n(Cc3ccc(C(=O)NCCCN(CC)CC)cc3)c(=O)c2cc1OCC | ? | ? | ? | ? | ? | i
COC(=O)C[C@H]1CC[C@H](NC(=O)Nc2ccccc2F)[C@@H](CO)O1 | 23µM* | 15% | 15% | i | 23µM* | i
COc1ccc(S(=O)(=O)NCC2CCC(C(=O)NCCCN3CCCC3=O)CC2)cc1 (stereo unspecified) | 2% | -3% | -5% | ? | 8% | i
O=C(c1cccs1)N1CCN(Cc2ccccc2)CC1 | -1% | 5% | 17% | i | -3% | i
CCOc1ccc(CCNC(=O)Cc2ccc(NC(=O)C3=C(C)OCCS3)cc2)cc1 | ? | 1% | -4% | i | ? | i
CCN(Cc1ccccc1)C(=O)C(CC(C)C)NS(=O)(=O)c1ccc2c(c1)CCN2C(C)=O (stereo unspecified) | ? | · | · | i | ? | i
Cc1ccc(S(=O)(=O)N2CCN(c3ccccc3)CC2)s1 | 2% | 1% | 0% | i | -4% | i
Cc1ccc(C(=O)NNS(=O)(=O)c2ccc(F)cc2)cc1 | -1% | 13% | 20% | i | 2% | i
CCc1ccccc1NC(=O)Cn1c(=O)n(Cc2ccco2)c(=O)c2ccccc21 | -28% | · | · | i | -22% | i
O=C1NC(=S)S/C1=C\c1cccc([N+](=O)[O-])c1 | ? | -27% | -22% | ? | 13µM* | ?
Cc1ccc(-n2c(C)nnc2SCC(=O)N2CCc3ccccc3C2)cc1C | -19% | 0% | 14% | 9.2µM* | ? | i
CCOC(=O)C1CCCN(C(=O)Cn2ncc3c4ccccc4n(Cc4ccccc4)c3c2=O)C1 (stereo unspecified) | ? | · | · | i | 18µM* | i
Cc1ccc(S(=O)(=O)O/N=C2\CCCc3ccccc32)cc1 | -22% | 2% | -1% | i | -1% | i
CC(=O)c1cccc(NS(=O)(=O)c2cc3c(cc2C)N(C(C)=O)CCO3)c1 | ? | -11% | 7% | i | ? | i
Cc1ccc(CNc2nc(NC(C)C)nc3ccsc23)c(C)c1 | 23µM* | ? | ? | i | ? | i
Cc1ccsc1/C=N\NC(=O)c1n[nH]c2c1CCC2 | 3.3µM* | 7.3µM* | 6.5µM* | 4.6µM* | 3.3µM* | 3.3µM*
O=C(/C=C/c1ccc(N2CCCCC2)c([N+](=O)[O-])c1)c1ccc(O)cc1 | ? | 18µM* | 18µM* | ? | 18µM* | ?
COc1ccc(NC(=O)C[C@H]2C(=O)N(c3ccc(Br)cc3)C[C@@H]2c2ccc(OC)cc2)cc1 | ? | -12% | -16% | i | 21µM* | i
CS(=O)(=O)c1ccc(-c2nc(-c3ccc(F)cc3)c(-c3ccncc3)[nH]2)cc1 | ? | · | · | · | 27µM* | ·
COc1ccccc1/C=C/c1nc(C#N)c(N2CCCCC2)o1 | -72% | · | · | · | 16µM* | ·
Cc1ccc(CNC(=O)[C@@H](NC(=O)C2CCN(C(=O)[C@@H](N)CC(C)C)CC2)C(C)C)cc1 | -18% | -4% | 4% | i | -21% | i
Cn1c(=O)c2sccc2n2c(CCC(=O)N3CCN(c4cccc(Cl)c4)CC3)nnc12 | ? | · | · | i | 5.8µM* | i
COc1cccc(C(=O)NNC(=O)C(=O)Nc2cccc3ccccc23)c1 | ? | -9% | -20% | i | ? | i
CCNC(=O)COC(=O)c1cc(C)n(-c2ccccc2)c1C | -28% | 0% | 13% | i | -24% | i
SMILES | TDP1 cell CPT | HT1080 IDH1KD tx | HT1080-NT tox | KB-V1 cytotox | DT40 TDP1 no CPT | KB-3-1 tox
CCOC(=O)c1sc2nc(CSc3ccccc3)nc(N3CCCN(C)CC3)c2c1C | 26µM* | -23% | -15% | i | ? | i
CCOC(=O)C1CCCN(C(=O)c2ccc(OC)c(OC)c2)CC1 (stereo unspecified) | -9% | 4% | 28% | i | -7% | i
CN1/C(=C\C(=O)C[n+]2cccc(C(N)=O)c2)C(C)(C)c2ccccc21 | 13% | -22% | 3% | i | -15% | i
CC(=O)N1CCCN(Cc2cn(-c3ccc(C)cc3)nc2-c2ccc(F)cc2)CC1 | ? | -4% | -13% | i | 18µM* | i
O=C(/C=C/c1ccc(F)cc1)Nc1ccc(S(=O)(=O)N2CCOCC2)cc1 | ? | -1% | 12% | i | -5% | i
CN(C)c1ccccc1C(=O)c1ccccc1N(C)C | 4.6µM* | 4.6µM* | ? | ? | 4.1µM* | 4.6µM*
COC(=O)c1cc(NC(=O)COC(=O)C2COc3ccccc3O2)cc(C(=O)OC)c1 (stereo unspecified) | -1% | 8% | -5% | i | -8% | i
Cc1sc2ncnc(N3CCC(C(=O)N(CC(C)C)c4nc5ccccc5s4)CC3)c2c1C | 21µM* | 0% | 0% | i | 15µM* | i
CCOC(=O)N1CCN(S(=O)(=O)c2ccc(C(=O)N(CCCN(C)C)c3nc4ccc(CC)cc4s3)cc2)CC1 | ? | 16µM* | ? | i | ? | i
CC(C)Cn1c(CCCNC(=O)c2ccco2)nc2ccccc21 | -65% | 5% | 1% | i | ? | i
O=C(NCCCN1CCN(c2ccccc2F)CC1)C1COc2ccccc2C1 (stereo unspecified) | 26µM* | · | · | i | ? | i
C=C(C)c1cccc(C(C)(C)NC(=O)Nc2ccc(C)cn2)c1 | 18µM* | 6% | -1% | i | 18µM* | i
c1ccc(-n2ncc3c(NCCCN4CCOCC4)ncnc32)cc1 | -9% | 11% | 11% | i | 7% | i
Cc1ccc(C)c(CN2C(=O)c3ccccc3S(=O)c3ccc(C(=O)NCCC4=CCCCC4)cc32)c1 (stereo unspecified) | 15µM* | · | · | i | 16µM* | i
Cc1ccc(NC(=O)COc2ccccc2C#N)cc1S(=O)(=O)N1CCCCCC1 | ? | -13% | -6% | ? | ? | ?
